Assay results from PubChem BioAssay AID1159580 (chemical genetic matrix, 2015).
Values joined by “and” are separate entries in the source; they are usually repeats but may differ in a detail not shown here. Equal entries are not always repeated. About 2,000 (36%) of roughly 5,500 compounds were called active. Roughly 18% stayed inconclusive and do not appear here. Rule as the data show it: active = normalized growth mostly below about 0.91 (no sharp cut-off); inconclusive = no clear call, values can overlap the other calls; inactive = mostly above about 0.92. The list shows a part of the results.

Experiment: chemical genetic growth profiling, strain panel (AID 1159580);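 also: tested at 20 µM; growth read once vehicle control cultures reached saturation at 30 °C; 1 = growth at the plate median or of vehicle wells; lower values mean less growth of the strain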
Conditions: S. cerevisiae deletion strains, growth OD

Measured: normalized growth

NCCC(=O)N[C@@H](Cc1cnc[nH]1)C(=O)O
inactive: locus YAL021C, strain ccr4, active compounds read low 0.997 | locus YAL026C, strain drs2, active compounds read low 1.01 | locus YAL030W, strain snc1, active compounds read low 1.01 | locus YBL061C, strain skt5, active compounds read low 1.01 | locus YBR009C, strain hhf1, active compounds read low 1.01 | locus YBR021W, strain FUR4, active compounds read low 1.06 | locus YBR023C, strain chs3, active compounds read low 1 | locus YBR171W, strain sec66, active compounds read low 1.02 | locus YBR229C, strain ROT2, active compounds read low 0.993 | locus YBR231C, strain swc5, active compounds read low 1.01 | locus YBR279W, strain paf1, active compounds read low 1.01 | locus YCL011C, strain gbp2, active compounds read low 1.01 | locus YCL016C, strain dcc1, active compounds read low 1.01 | locus YCL029C, strain bik1, active compounds read low 0.967 | locus YCL061C, strain MRC1, active compounds read low 1.01 | locus YCL069W, strain vba3, active compounds read low 1.01 | locus YCR088W, strain abp1, active compounds read low 1.01 | locus YDL005C, strain med2, active compounds read low 1.01 | locus YDL035C, strain GPR1, active compounds read low 0.997 | locus YDL040C, strain nat1, active compounds read low 0.998 | locus YDL074C, strain BRE1, active compounds read low 1.01 | locus YDL101C, strain DUN1, active compounds read low 0.994 | locus YDL134C, strain PPH21, active compounds read low 1.04 | locus YDL185W, strain tfp1, active compounds read low 0.957 | locus YDL192W, strain arf1, active compounds read low 0.98 | locus YDR001C, strain nth1, active compounds read low 1.01 | locus YDR069C, strain doa4, active compounds read low 1.01 | locus YDR101C, strain arx1, active compounds read low 0.99 | locus YDR137W, strain rgp1, active compounds read low 1.01 | locus YDR159W, strain sac3, active compounds read low 1.02 | locus YDR162C, strain NBP2, active compounds read low 1.03 | locus YDR195W, strain ref2 0.978 | locus YDR297W, strain sur2, active compounds read low 1.01 | locus YDR318W, strain mcm21, active compounds read low 0.986 | locus YDR334W, strain swr1, active compounds read low 1.01 | locus YDR335W, strain msn5, active compounds read low 1.01 | locus YDR388W, active compounds read low 0.979 | locus YDR392W, strain spt3, active compounds read low 1.03 | locus YDR502C, strain sam2, active compounds read low 0.997 | locus YEL003W, strain gim4, active compounds read low 1.02 | locus YEL037C, strain rad23, active compounds read low 1.01 | locus YEL061C, strain CIN8 (second series), active compounds read low 1.01 | locus YEL061C, strain CIN8, active compounds read low 0.997 | locus YER015W, strain faa2, active compounds read low 1.01 | locus YER016W, strain bim1, active compounds read low 1 | locus YER110C, active compounds read low 0.972 | locus YER111C, strain swi4, active compounds read low 0.992 | locus YER155C, strain BEM2 (second series), active compounds read low 1.03 | locus YER155C, strain BEM2, active compounds read low 0.999 | locus YER167W, strain BCK2, active compounds read low 0.99 | locus YFR010W, strain ubp6, active compounds read low 1.02 | locus YGL078C, strain dbp3, active compounds read low 0.999 | locus YGL086W, strain mad1, active compounds read low 1 | locus YGL167C, strain pmr1, active compounds read low 1.01 | locus YGL173C, strain kem1, active compounds read low 1.01 | locus YGL227W, strain vid30, active compounds read low 1.01 | locus YGL240W, strain doc1, active compounds read low 1.01 | locus YGL248W, strain PDE1, active compounds read low 1 | locus YGL253W, strain hxk2, active compounds read low 1.02 | locus YGR135W, strain pre9, active compounds read low 0.977 | locus YGR229C, strain SMI1, active compounds read low 1.02 | locus YGR252W, strain gcn5, active compounds read low 1.05 | locus YHR013C, strain ard1, active compounds read low 1.04 | locus YHR027C, strain rpn1, active compounds read low 1.02 | locus YHR030C, strain SLT2, active compounds read low 0.983 and 1.01 | locus YHR079C, strain IRE1 (second series), active compounds read low 0.979 | locus YHR079C, strain IRE1, active compounds read low 1.02 | locus YHR094C, strain hxt1, active compounds read low 0.987 | locus YHR129C, strain ARP1, active compounds read low 0.994 | locus YHR142W, strain chs7, active compounds read low 1.03 | locus YHR200W, strain rpn10, active compounds read low 0.986 | locus YIL066C, strain RNR3, active compounds read low 1.01 | locus YIL073C, strain SPO22, active compounds read low 0.942 | locus YIL125W, strain kgd1, active compounds read low 0.975 | locus YIR030C, strain dcg1, active compounds read low 0.983 | locus YJL092W, strain hpr5, active compounds read low 1.01 | locus YJL095W, strain BCK1 (second series), active compounds read low 1.02 | locus YJL095W, strain BCK1, active compounds read low 1.02 and 1.01 | locus YJL115W, strain asf1, active compounds read low 1.02 | locus YJL129C, strain trk1, active compounds read low 1.02 | locus YJL134W, strain LCB3, active compounds read low 0.988 | locus YJL154C, strain vps35, active compounds read low 1.01 | locus YJL164C, strain tpk1, active compounds read low 1.01 | locus YJL166W, strain qcr8, active compounds read low 1.01 | locus YJL168C, strain set2, active compounds read low 0.985 | locus YJL187C, strain SWE1 (second series), active compounds read low 0.999 | locus YJL187C, strain SWE1, active compounds read low 1 | locus YJR043C, strain POL32, active compounds read low 1.02 | locus YJR066W, strain TOR1, active compounds read low 0.968 | locus YKL009W, strain mrt4, active compounds read low 0.94 | locus YKL068W, active compounds read low 0.978 | locus YKL085W, strain MDH1 (second series), active compounds read low 0.975 | locus YKL085W, strain MDH1, active compounds read low 0.975 | locus YKL160W, strain elf1, active compounds read low 1.01 | locus YKL190W, strain CNB1, active compounds read low 0.991 | locus YKR001C, strain vps1, active compounds read low 1.02 | locus YKR026C, strain gcn3, active compounds read low 1.01 | locus YKR091W, strain srl3, active compounds read low 1.01 | locus YLL001W, strain dnm1, active compounds read low 1 | locus YLL026W, active compounds read low 1.01 | locus YLL041C, strain sdh2, active compounds read low 1.01 | locus YLR027C, strain aat2, active compounds read low 0.997 | locus YLR039C, strain RIC1, active compounds read low 1.01 | locus YLR058C, strain SHM2, active compounds read low 0.987 | locus YLR102C, strain apc9, active compounds read low 0.991 | locus YLR113W, strain HOG1, active compounds read low 0.985 | locus YLR221C, strain rsa3, active compounds read low 1.01 | locus YLR258W, strain gsy2, active compounds read low 1.02 | locus YLR262C, strain YPT6 (second series), active compounds read low 1.02 | locus YLR262C, strain YPT6, active compounds read low 0.93 | locus YLR268W, strain sec22, active compounds read low 0.982 | locus YLR320W, strain mms22, active compounds read low 1.02 | locus YLR330W, strain CHS5, active compounds read low 0.983 | locus YLR342W, strain FKS1 (second series), active compounds read low 1.01 | locus YLR342W, strain FKS1, active compounds read low 1.02 | locus YLR357W, strain rsc2, active compounds read low 1.03 | locus YLR370C, strain arc18, active compounds read low 1.01 | locus YLR371W, strain rom2, active compounds read low 0.978 | locus YLR384C, strain iki3, active compounds read low 1.02 | locus YLR418C, strain cdc73, active compounds read low 1 | locus YML016C, strain PPZ1, active compounds read low 0.992 | locus YML032C, strain rad52, active compounds read low 0.976 | locus YML120C, strain ndi1, active compounds read low 1.01 | locus YML124C, strain tub3, active compounds read low 0.986 | locus YMR058W, strain fet3, active compounds read low 1.02 | locus YMR078C, strain ctf18, active compounds read low 0.984 | locus YMR125W, strain sto1, active compounds read low 1.01 | locus YMR129W, active compounds read low 1.01 | locus YMR205C, strain PFK2, active compounds read low 1.01 | locus YMR223W, strain ubp8, active compounds read low 0.979 | locus YMR231W, strain pep5, active compounds read low 0.985 | locus YMR307W, strain GAS1, active compounds read low 1.08 | locus YNL067W, strain RPL9B, active compounds read low 1.01 | locus YNL071W, strain lat1, active compounds read low 1.01 | locus YNL128W, strain TEP1, active compounds read low 0.989 | locus YNL153C, strain GIM3, active compounds read low 1.02 | locus YNL183C, strain NPR1, active compounds read low 0.983 | locus YNL209W, strain ssb2, active compounds read low 1 | locus YNL233W, strain BNI4, active compounds read low 1.03 | locus YNL248C, strain rpa49, active compounds read low 1.02 | locus YNL250W, strain rad50, active compounds read low 0.97 | locus YNL271C, strain bni1, active compounds read low 0.988 | locus YNL298W, strain CLA4, active compounds read low 0.996 | locus YNL307C, strain MCK1, active compounds read low 0.984 | locus YNL322C, strain KRE1 (second series), active compounds read low 1.02 | locus YNL322C, strain KRE1, active compounds read low 0.994 | locus YNR049C, strain mso1, active compounds read low 1.01 | locus YNR052C, strain pop2, active compounds read low 0.982 | locus YOL012C, strain htz1 0.915 | locus YOL147C, strain pex11, active compounds read low 0.993 | locus YOR001W, strain rrp6, active compounds read low 1.01 | locus YOR061W, strain CKA2, active compounds read low 0.99 | locus YOR069W, strain VPS5, active compounds read low 0.993 | locus YOR070C, strain gyp1, active compounds read low 1.02 | locus YOR080W, strain dia2, active compounds read low 1 | locus YOR083W, strain WHI5, active compounds read low 1.02 | locus YOR106W, strain vam3, active compounds read low 1.03 | locus YOR136W, strain idh2, active compounds read low 0.99 | locus YOR144C, strain elg1, active compounds read low 1.01 | locus YOR184W, strain ser1, active compounds read low 1.01 | locus YOR231W, strain MKK1, active compounds read low 1.02 | locus YOR265W, strain rbl2, active compounds read low 0.999 | locus YOR270C, strain vph1, active compounds read low 1.08 | locus YOR290C, strain snf2, active compounds read low 1.02 | locus YOR316C, strain cot1, active compounds read low 0.983 | locus YPL051W, strain arl3, active compounds read low 1.01 | locus YPL055C, strain LGE1, active compounds read low 1.03 | locus YPL078C, strain atp4, active compounds read low 1.01 | locus YPL106C, strain sse1, active compounds read low 1.02 | locus YPL240C, strain hsp82, active compounds read low 1.01 | locus YPL241C, strain CIN2, active compounds read low 0.996 | locus YPL256C, strain CLN2, active compounds read low 1.04 | locus YPR119W, strain clb2, active compounds read low 0.984 | locus YPR141C, strain kar3, active compounds read low 0.973 | locus YPR163C, strain tif3, active compounds read low 0.975 | locus YPR167C, strain met16, active compounds read low 1.01 | strain wtn01, active compounds read low 0.999
